POLI inh: qHTS for Inhibitors of Polymerase Iota | Potency, µM (top dose mostly 115 µM), usual class: inhibitors | Pol iota fluorescent replication assay, 10 min | 390,000 compounds, 1% hits | DNA polymerase iota (Homo sapiens), Q9UNA4
Target sequence (Q9UNA4 whole entry, looked up): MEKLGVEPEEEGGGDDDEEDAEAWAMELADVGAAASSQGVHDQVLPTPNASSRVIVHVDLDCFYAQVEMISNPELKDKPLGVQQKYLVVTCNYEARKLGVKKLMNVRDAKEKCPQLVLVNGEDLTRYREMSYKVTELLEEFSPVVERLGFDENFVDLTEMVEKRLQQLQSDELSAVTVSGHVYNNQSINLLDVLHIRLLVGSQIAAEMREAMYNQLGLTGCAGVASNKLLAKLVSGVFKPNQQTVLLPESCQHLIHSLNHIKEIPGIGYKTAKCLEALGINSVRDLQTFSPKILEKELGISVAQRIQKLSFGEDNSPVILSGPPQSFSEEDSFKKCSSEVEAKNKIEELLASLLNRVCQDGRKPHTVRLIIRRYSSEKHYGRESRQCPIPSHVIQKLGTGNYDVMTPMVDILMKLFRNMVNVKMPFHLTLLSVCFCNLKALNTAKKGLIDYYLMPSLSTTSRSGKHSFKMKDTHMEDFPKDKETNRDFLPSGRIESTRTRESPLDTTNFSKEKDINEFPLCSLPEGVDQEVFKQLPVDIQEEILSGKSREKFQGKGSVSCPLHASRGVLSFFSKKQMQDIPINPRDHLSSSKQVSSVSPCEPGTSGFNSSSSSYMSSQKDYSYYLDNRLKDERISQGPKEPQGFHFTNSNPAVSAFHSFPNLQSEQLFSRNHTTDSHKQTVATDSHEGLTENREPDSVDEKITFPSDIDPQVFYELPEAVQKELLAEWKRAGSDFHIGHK
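Fluorescent replication assay read twice, at 0 min and 10 min after adding 50 nM (final) substrate. Enzyme (10 nM) and compounds were first incubated 15 min at room temperature; enzyme-free buffer wells were negative controls.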
WRN helicase inh: qHTS for Inhibitors of WRN Helicase | WRN helicase unwinding, fluorescent forked duplex, kinetic | Potency, µM (top dose mostly 114 µM), usual class: inhibitors | 360,000 compounds, 0.46% hits | AID 651768, 2012; note: nearly all actives have a fitted effect of over 55% in size
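Kinetic red-fluorescence monitoring (525/598 nm) tracks WRN helicase activity after 100 nM fluorophore-quencher forked duplex and 2 mM ATP are added to 20 nM enzyme pretreated 15 min at room temperature with compound.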
Pol kappa inh-1: qHTS for Inhibitors of Polymerase Kappa; AID 588579, 2011; purified Pol kappa, fluorescent DNA synthesis assay, 10 min; Potency, µM (doses to about 107 µM), hits mostly inhibitors; 400,000 compounds, 0.53% hits; DNA polymerase kappa (Homo sapiens), Q9UBT6
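Here, compound and 10 nM enzyme are combined for 15 min at room temperature; adding 50 nM substrate (final) starts DNA synthesis, tracked by fluorescence at 0 and 10 min against buffer-only wells.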
Pol eta inh-1: qHTS for Inhibitors of Polymerase Eta; recombinant Pol eta, fluorescent DNA replication assay; Potency, µM (top dose mostly 114 µM), usual class: inhibitors; AID 588591, 2011; DNA polymerase eta (Homo sapiens), Q9Y253; 390,000 compounds, 1.2% hits
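Fluorescent replication assay: 50 nM final substrate added after a 15 min room-temperature compound preincubation with 10 nM enzyme. Signal taken at 0 min and again at 10 min.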
FEN1 inhibitor: qHTS Assay for the Inhibitors of Human Flap endonuclease 1 (FEN1); AID 588795, 2011; Recombinant FEN1 flap cleavage, fluorescence, 15 min; Potency, µM (highest dose often 114 µM), usual class: inhibitors; P39748; 390,000 compounds, 0.35% hits; note: nearly all actives have a fitted effect of over 65% in size
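Recombinant FEN1 (10 nM) was preincubated with pin-transferred compounds for 15 min at room temperature, then flap DNA substrate (50 nM final) was added. Plates were read at 0 and 15 min, and normalized concentration–response data were fitted to a four-parameter Hill equation.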
POLB inh: qHTS Assay for Inhibitors of DNA Polymerase Beta; Pol beta primer extension/strand displacement, fluorescence kinetic; Potency, µM (doses to about 114 µM), hits mostly inhibitors; 340,000 compounds, 1.3% hits; AID 485314, 2010
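Preincubation: enzyme (10 nM) with compound, 15 min, RT. Reaction: substrate added to 50 nM final. Reads: 0 and 10 min. Analysis: normalized, Hill fit.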
Pol kappa inh-2: qHTS for Inhibitors of Polymerase Kappa: Confirmatory Assay for Cherry-picked Compounds; shares compounds with Pol eta inh-1; purified Pol-kappa, fluorescent strand-displacement substrate; Potency, µM, hits mostly inhibitors; 920 compounds, 76% hits; AID 720501, 2013
Pol eta inh-2: qHTS for Inhibitors of Polymerase Eta: Confirmatory Assay for Cherry-picked Compounds; shares compounds with Pol eta inh-1; Pol eta primer extension, TAMRA/BHQ fluorescence, 10 min; Potency, µM, usual class: inhibitors; 2,600 compounds, 64% hits
Hits are given with their value; ! = not active in a repeat; [ ] = another dose, or the depositor's remark. The list is not random: actives were taken first. Their share in the collection is about 2.4%. Calls come from the whole dose curve; as a rule, active = well fitted curve in the direction sought with a large enough effect; inconclusive = small, poorly fitted or top-dose-only effect, or another doubt; inactive = no such curve, though single readings can be large; an effect the other way counts as inactive or inconclusive.

Cc1ccc(S(=O)(=O)N2[C@@H](c3cccc(Cl)c3)C(C(=O)O)=CC[C@H]2c2ccc(C(C)C)cc2)cc1 was read as POLI inh inconclusive, WRN helicase inh inactive[11.6 µM], Pol kappa inh-1 inconclusive, Pol eta inh-1 89µM, FEN1 inhibitor inactive and Pol kappa inh-2 inconclusive.
Screening COc1ccc(OCCn2nnc3sc4c(c3c2=O)CCCC4)cc1 returned POLI inh 71µM, Pol kappa inh-1 inconclusive, FEN1 inhibitor inactive, POLB inh 11µM, Pol kappa inh-2 inconclusive and Pol eta inh-2 inconclusive.
`O/N=C1\CCC\C1=C/c1ccco1` gave POLI inh inconclusive, WRN helicase inh inactive, Pol kappa inh-1 inconclusive, Pol eta inh-1 inactive, FEN1 inhibitor inactive and POLB inh inactive.
CCOc1cc(/C=N/Nc2nc3ccccc3[nH]2)cc(Br)c1OCC(=O)N(C)C was read as POLI inh inactive, WRN helicase inh inactive, Pol kappa inh-1 inactive, Pol eta inh-1 inactive, FEN1 inhibitor inactive and POLB inh inconclusive.
Cc1ccc(-c2nc(=Nc3c(C)cc(C)cc3C)sn2-c2ccccc2)cc1 was read as POLI inh inactive, Pol kappa inh-1 inactive and FEN1 inhibitor inactive.
COC(=O)c1ccn(-c2nc(-c3ccc(Cl)cc3)cc(C(F)(F)F)n2)n1 was read as POLI inh inactive, Pol kappa inh-1 inactive, Pol eta inh-1 inactive, FEN1 inhibitor inactive and POLB inh inactive.
Screening O=C(Nc1ccc(Cl)cc1C(=O)O)c1ccc2c(c1)C(=O)N(Cc1ccco1)C2=O returned POLI inh 35µM, WRN helicase inh inactive, Pol kappa inh-1 inconclusive, Pol eta inh-1 79µM, FEN1 inhibitor inconclusive, POLB inh inconclusive and Pol eta inh-2 inconclusive.
For COc1cccc(NC(=O)Cn2cc(S(=O)(=O)N3CCCC3)c(S(=O)(=O)N3CCCC3)c2)c1 the results were POLI inh inconclusive, Pol kappa inh-1 inactive, Pol eta inh-1 89µM, FEN1 inhibitor inactive, POLB inh inconclusive, Pol kappa inh-2 38 and Pol eta inh-2 inconclusive.
`CC(/C=C\c1cccnc1)=C/C(=O)O` gave POLI inh inactive, WRN helicase inh inactive, Pol kappa inh-1 inactive, Pol eta inh-1 20µM!, FEN1 inhibitor inactive, POLB inh 28µM! and Pol eta inh-2 48.
`O=C(O)c1cccc(Cn2c(Cl)c(/C=N/Nc3ccccc3)sc2=O)c1` gave POLI inh inconclusive, WRN helicase inh inactive[11.6 µM], Pol kappa inh-1 inconclusive, Pol eta inh-1 45µM, FEN1 inhibitor inactive, POLB inh inactive and Pol eta inh-2 inconclusive.
`CCn1nc([N+](=O)[O-])c(C(C#N)c2nc3cc(C(F)(F)F)ccc3s2)c(Cl)c1=O` (stereo not drawn) gave POLI inh inconclusive, WRN helicase inh inconclusive, Pol kappa inh-1 inactive, Pol eta inh-1 89µM, FEN1 inhibitor inconclusive, POLB inh 56µM and Pol kappa inh-2 60.
For O=c1cc(-c2ccccc2)oc2cc(O)cc(O)c12 the results were POLI inh inactive, WRN helicase inh inactive, Pol kappa inh-1 inactive, Pol eta inh-1 inactive and FEN1 inhibitor inactive.
`Cc1cc(C)cc(Nc2cc(C(=O)NC3CCCCC3)c3ccccc3n2)c1` gave POLI inh inactive, Pol kappa inh-1 inactive, Pol eta inh-1 inactive, FEN1 inhibitor inactive and POLB inh inactive.
`COc1ccc(OC)c(/C=C2\S/C(=N/NC(=O)c3ccc4ccccc4c3)NC2=O)c1` gave POLI inh inactive, WRN helicase inh inconclusive, Pol kappa inh-1 inactive, Pol eta inh-1 20µM, FEN1 inhibitor inconclusive, POLB inh inactive and Pol kappa inh-2 inconclusive.
CCOC(=O)c1cccc(NC(=O)N2CC(CC)Sc3ccccc32)c1 (stereo not drawn) was read as POLI inh inactive, Pol kappa inh-1 inactive, Pol eta inh-1 inactive, FEN1 inhibitor inactive and POLB inh inactive.

Screening data: PubChem BioAssay, National Center for Advancing Translational Sciences (NCATS)
